Sampled rows, rich in hits. Any-hit rate of the full collection: about 2.4%.
TRHR enhancer = allosterically enhances the human TRH receptor | enhancement, % at 2 µM | TRHR cells, fluo-8 calcium fluorescence, EC20 TRH enhancement | 0.66% of 360,000 active | AID 493056 | P34981; in the data active = enhancement above about 30%
Target sequence (P34981 whole entry, looked up): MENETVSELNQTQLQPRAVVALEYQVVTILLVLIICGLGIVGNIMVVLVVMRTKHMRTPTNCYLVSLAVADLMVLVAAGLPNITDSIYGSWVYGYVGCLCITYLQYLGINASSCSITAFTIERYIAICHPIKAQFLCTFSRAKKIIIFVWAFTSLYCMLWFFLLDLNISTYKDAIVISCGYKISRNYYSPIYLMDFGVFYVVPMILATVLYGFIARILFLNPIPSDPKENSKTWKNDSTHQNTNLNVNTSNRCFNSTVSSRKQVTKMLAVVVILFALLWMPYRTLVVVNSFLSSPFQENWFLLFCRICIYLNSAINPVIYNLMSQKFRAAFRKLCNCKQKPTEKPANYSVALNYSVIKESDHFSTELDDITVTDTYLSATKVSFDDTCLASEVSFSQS
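Enhancer read-out: after compound pinning and an initial kinetic agonist-mode read, an EC20 of TRH (10 nM final) was injected and fluo-8 calcium signal (Ex 480/Em 530) followed at 1 s/cycle for 100 cycles in TRHR-expressing cells.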
PTHR1 agonist = agonists of human PTHR1 parathyroid hormone receptor; Q03431; HEK293 GP2 PTHR1 cells, GloSensor cAMP luminescence, 1 h; Potency, µM (top dose mostly 115 µM), actives largely listed as activators; 0.075% of 410,000 active; also: nearly all actives have a fitted effect of over 55% in size
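HEK-293-derived GP2 cells expressing PTHR1 and a GloSensor cAMP reporter, 3,000/well, plated overnight, given luciferin plus IBMX (each 0.5 mM as added) for 1 h at 37 °C, then compound for 1 h at 37 °C. Luminescence was read after 15 min at room temperature.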
HEK293 tox = cytotoxic in the GLP-1 receptor inverse agonist counter-screen; HEK293 cAMP-luciferase reporter cells, luminescence, 24 h; Potency, µM (series often up to 38.3 µM), usual class: inhibitors; 0.13% of 410,000 active; AID 624418;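 also: loss of luciferase light is scored as toxicity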
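Cells in DMEM/10% Nu serum/1% pen-strep, 1536-well format. Pre-incubated 12 h, dosed with 23 nL compound, incubated a further 24 h. Luciferase detection, 12 min at room temp, luminescence.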
GLP1R inv ag = GLP-1 receptor (human) inverse agonism; P43220; HEK293 GLP-1R CRE-luciferase, luminescence, 24 h; GLP-1R form is constitutively active; Potency, µM (doses to about 38.3 µM), hits mostly inhibitors; 1.6% of 410,000 active; AID 624417; also: nearly all actives have a fitted effect of over 55% in size
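qHTS in 1536-well format: reporter HEK293 cells expressing constitutive GLP-1R activity in DMEM + 10% Nu serum, 24 hr with compounds at 37 deg C, luminescence read after 12 min with detection reagent.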
GLP1R ag = activates the human GLP-1 receptor; P43220; HEK293 GLP-1R CRE-luciferase, luminescence, 4-6 h; cells express a hypersensitive GLP-1R form; Potency, µM (doses to about 45.6 µM), most hits filed as activators; 0.007% of 380,000 active
TRHR agonist = activates the human TRH receptor. P34981. TRHR cells, calcium flux fluo-8, FDSS agonist mode. activation, % at 2 µM. 0.18% of 360,000 active; in the data active = activation above about 30%
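TRHR-expressing cells loaded with fluo-8 calcium dye; 23 nL library compound pin-transferred, kinetic FDSS fluorescence (Ex 480/Em 530) recorded about 180 s for agonist-induced calcium release, before a 10 nM TRH EC20 addition for potentiator mode.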
Numbers stand for hits; 0 = inactive; ? = inconclusive; - = no result given; [ ] = remark or other dose. Unless noted, calls follow the shape of the dose curve; as a rule, active = well fitted curve in the direction sought with a large enough effect; inconclusive = small, poorly fitted or top-dose-only effect, or another doubt; inactive = no such curve, though single readings can be large; an effect the other way counts as inactive or inconclusive.

SMILES	TRHR enhancer	PTHR1 agonist	HEK293 tox	GLP1R inv ag	GLP1R ag	TRHR agonist
Cc1ccc(SCC(=O)NCc2ccccc2C)cc1	0	0	0	?	0	0
NCCCC(=O)N1c2ccccc2Sc2ccc(Cl)cc21	0	0	0	?	0	0
Cc1ccc(S(=O)(=O)N/N=C/c2ccc(OCC(=O)Nc3ccccc3Cl)cc2)cc1	0	0	0	?	0	0
CN(C)CCNC(=O)c1ccc2c(=O)n(Cc3ccc(Cl)cc3)c(=S)[nH]c2c1	0	0	?	3.2µM	0	0
Cc1cc(C)c(NC(=O)Cn2c(=O)n(Cc3ccco3)c(=O)c3ccc(C(=O)NC4CCCC4)cc32)c(C)c1	55	0	0	0	0	0
O=C(Nc1ccccc1Cl)NN1CCCCCC1	-	0	0	2µM	0	-
CCc1ccc(NC(=O)Cn2c(=O)c(CNc3ccccc3)cc3cc(OC)c(OC)cc32)cc1	0	0	0	0	-	0
CCC(Oc1ccccc1)C(=O)OCC(=O)N(CC)c1c(N)n(Cc2ccccc2)c(=O)[nH]c1=O (stereo not given)	0	0	0	0	0	0
CC(=O)N1N=C(c2ccc(Br)cc2)CC1c1cccc([N+](=O)[O-])c1 (stereo not given)	-	0	0	11.2µM	0	-
C#CCNC(=O)C[C@@H]1C[C@@]2(C(=O)OC)CC(C)(C)CC=C2N(Cc2ccco2)C1=O	-	0	0	0	-	-
CC(NC(=O)c1ccc2ccccc2n1)c1ccccc1 (stereo not given)	0	0	0	?	0	0
O=C(COc1ccccc1-c1ccccc1)N/N=C/c1ccc2ccccc2c1	0	0	?	1µM	0	0
NS(=O)(=O)c1ccc(CCNC(=O)COC(=O)C2CCC2)cc1	33	0	0	0	0	0
O=C(Cc1ccccc1)N1CCN=C1SCc1cccc([N+](=O)[O-])c1	31	0	0	0	0	0
CCc1nc2c(c(=O)c3ccccc3n2C)c(=O)n1C1CCCCCC1	0	0	0	?	0	39
C=CCn1c(SCC(=O)Nc2ccccc2F)nc2ccccc2c1=O	0	0	0	0	0	0
Cc1c(Cl)cccc1NC(=O)CCC(=O)N/N=C/c1ccc[nH]1	0	0	0	?	0	0
CCCc1nc2ccccc2n1CCc1ccccc1	0	0	0	10µM	0	0
COc1cc(/C=N/Nc2nc(Nc3ccc(C)cc3)nc(-n3nc(C)cc3C)n2)cc(OC)c1OC	0	0	4.47µM	?	0	0
CC(C)c1ccccc1OCC(=O)NC1CCCc2ccccc21 (stereo not given)	0	0	0[1.53 µM]	?	0	0
O=C(c1cc2ccccc2oc1=O)N1CCCC1	0	0	0	0	0	0
Cc1ccc(NC(=O)C(NC2CCCc3ccccc32)c2ccccc2)c([N+](=O)[O-])c1 (stereo not given)	0	0	0	4µM	0	0
CCC1CN(C(=O)Nc2cccc3c2CCCC3)c2ccccc2O1 (stereo not given)	0	0	0	?	-	0
Cc1ccc(-c2cn3c(n2)sc2cc(C(=O)NC4CCCCC4)ccc23)cc1	0	0	0	0	-	0
CCOC(=O)c1sc(NC(C)=O)cc1C	0	0	0	0	0	0
SMILES	TRHR enhancer	PTHR1 agonist	HEK293 tox	GLP1R inv ag	GLP1R ag	TRHR agonist
COc1cc(NC(=O)CN2C(=O)NC3(CCOc4ccccc43)C2=O)cc(OC)c1 (stereo not given)	0	0	0	0	0	0
CC(=O)Nc1ccc(NS(=O)(=O)c2ccc(C)cc2)cc1[N+](=O)[O-]	0	0	0	0	0	0
CC(=O)c1ccc(-c2nnc(CCC(=O)N3CCCC(C(=O)CC(C)C)C3)o2)s1 (stereo not given)	0	0	0	0	0	0
CCOc1ccccc1NC(=O)CN(CCc1ccccc1)S(=O)(=O)c1ccc(C)cc1	0	0	0	10µM	-	0
O=C(OCc1c(Cl)nc2sccn12)c1cc2c(s1)CCCC2	32.5	0	0	0	0	0
CC1CC(C)CN(S(=O)(=O)N2CCCC(C(=O)NCc3ccccc3Cl)C2)C1 (stereo not given)	0	0	0	?	0	0
CC1CCN(CC(=O)Nc2ccccc2Sc2ccccc2)CC1	0	0	0	4.5µM	0	0
O=C1CCC(=O)N1c1ccc(S(=O)(=O)Nc2cccc(Br)c2)cc1	0	0	0	0	0	0
Cc1ccnc(NC(=O)c2cccc(OC(F)F)c2)n1	0	0	0	0	0	0
O=c1oc2cc(OCc3c(F)c(F)c(F)c(F)c3F)ccc2cc1-c1ccccn1	0	0	0	0	0	0
Cc1ccc(C2=NN(C(=O)CCC(=O)O)C(c3cccc([N+](=O)[O-])c3)C2)cc1 (stereo not given)	0	?	0	0	0	0
COc1ccc(NS(=O)(=O)c2ccc(NC(=O)c3ccccn3)cc2)cc1	0	0	0	0	0	0
Cc1ccc2c(c1)c1c(n2CC(O)CNC2CCCC2)CCCC1 (stereo not given)	0	0	?	11.2µM	0	0
Cc1ccc(SCCNC(=S)Nc2cc(C)cc(C)c2)cc1	0	0	?	7.9µM	0	0
O=C1CCCC/C1=N\Nc1ccc(OCc2ccccc2)cc1	0	0	0	2.8µM	0	0
Cc1ccc(S(=O)(=O)N2CCC(C(=O)NCc3ccccc3CN3CCCC3)CC2)cc1C	0	0	0	4.5µM	0	0
Cc1ccc(C)c(S(=O)(=O)c2c(C)cc(C)[nH]c2=O)c1	0	0	0	0	0	0
O=c1ccc2c(-c3ccccc3)c3ccc(O)cc3oc-2c1	0	0	0	0	0	0
COc1cccc(NC(=O)CSc2nc3c(sc4ccccc43)c(=O)n2CCN(C)C)c1	0	0	0	0	0	0
C=CCn1c(SCC(=O)Nc2c(C)n(C)n(-c3ccccc3)c2=O)nc2sc(C)c(-c3ccccc3)c2c1=O	0	0	0	3.2µM	0	0
CC1=C(C(=O)OCC(C)C)C(c2ccccc2Cl)NC(=O)N1C (stereo not given)	0	0	0	?	0	0
Cc1ccc2ncc(C(=O)c3ccc(C)c(C)c3)c(S(=O)(=O)c3ccc(F)cc3)c2c1	0	0	0	12.6µM	-	0
CC1(Cc2cn(CCC#N)c3ccccc23)OCCO1	0	0	0	0	0	0
O=C(NCc1ccccc1)C1CCCN(S(=O)(=O)c2ccc(Br)cc2)C1 (stereo not given)	0	0	0	0	0	0
COC(=O)c1ccc(SCC(=O)NC2CCCCC2)c([N+](=O)[O-])c1	0	0	0	0	0	0
SMILES	TRHR enhancer	PTHR1 agonist	HEK293 tox	GLP1R inv ag	GLP1R ag	TRHR agonist
Cc1sc(NC(=O)c2ccco2)c(C(c2cccnc2)N2CCC(C)CC2)c1C (stereo not given)	0	0	0	8.9µM	0	0
Cc1cc(Nc2cccc(Cl)c2)nc2ccc(NC(=O)c3cncc(Br)c3)cc12	0	0	?	2µM	0	0
COc1ccc2c(=O)c(-c3ccc(C)cc3)c(-c3ccccc3)oc2c1	-	0	0	7.9µM	0	-
CCOC(=O)c1sc2nc(C)nc(NCc3ccc(F)cc3)c2c1C	0	0	0	7.1µM	0	0
O=c1c2sc(-c3ccccc3)cc2nc2n1CCC2	0	0	0	5µM	0	0
N#C/C(=C/c1ccc(-c2ccc(S(N)(=O)=O)cc2)o1)c1nc2ccccc2s1	0	0	0	0	0	92.6

Screening data (PubChem)
